# Measured values reported in the supplement of paper PMC12645437, “Orthogonal IMiD-Degron Pairs Induce Selective Protein Degradation in Cells” (ACS Chemical Biology, 2025).
# Over roughly 8,300 sequences, “log2 fold change of degron read counts, EGFP-low vs EGFP+ sorted cells (limma voom), compound-induced degradation” has its median near -1.1; the highest 2% begin near 3.2. The sample holds the highest values, similar sequences and a random draw of the others, so the mix is not that of the screen.
# T1: CRBN, Q96SW2
# T1 chain: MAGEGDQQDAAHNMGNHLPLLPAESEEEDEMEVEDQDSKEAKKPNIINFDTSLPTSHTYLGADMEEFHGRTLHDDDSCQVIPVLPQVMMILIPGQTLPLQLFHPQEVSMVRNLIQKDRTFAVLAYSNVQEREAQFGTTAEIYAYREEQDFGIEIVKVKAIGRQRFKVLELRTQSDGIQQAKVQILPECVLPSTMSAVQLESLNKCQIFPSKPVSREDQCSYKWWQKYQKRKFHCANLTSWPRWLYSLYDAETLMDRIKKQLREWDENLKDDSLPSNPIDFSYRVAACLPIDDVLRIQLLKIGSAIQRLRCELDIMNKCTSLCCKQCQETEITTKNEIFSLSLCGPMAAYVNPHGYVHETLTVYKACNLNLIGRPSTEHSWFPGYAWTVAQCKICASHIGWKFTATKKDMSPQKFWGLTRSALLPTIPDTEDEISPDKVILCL
# Target: T1, CRBN, Q96SW2
# Test: log2 fold change of degron read counts, EGFP-low vs EGFP+ sorted cells (limma voom), compound-induced degradation; higher = more compound-induced degradation of the degron-EGFP fusion; degrons are variants of IKZF1/3 zinc finger 2; compound dose not given here
# Settings: Jurkat, 18 h
# [1] = compound: compound 19 (5-tert-butyl-thalidomide)
# [2] = compound: compound 22 (5-morpholino-thalidomide)
# [3] = compound: compound 33 (diphenyl IMiD analogue)
# 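Also: pooled lentiviral library of zinc finger degron-EGFP fusions in mCherry-positive Jurkat cells, FACS-sorted after compound exposure, with degron abundance counted by next-generation sequencing.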
Sequence,log2 fold change of degron read counts [1],log2 fold change of degron read counts [2],log2 fold change of degron read counts [3],log2 fold change of degron read counts (compound: thalidomide)
"FSCDVCGAIFTQKGNLLRHIKL [46F_47S_49D_50V_52G_53A_54I_55F_67L_, Q9UKT9]",-0.277,-1.23,-0.103,-1.43
"FCCEICGREFTQKGNLLRHIKL [46F_47C_49E_50I_52G_53R_54E_55F_67L_, Q9UKT9]",-2.44,-2.4,-1.78,-1.56
"FNCPICGRDFTQKGNLLRHIKL [46F_47N_49P_50I_52G_53R_54D_55F_67L_, Q9UKT9]",-1.89,-1.85,-1.07,-1.09
"FSCSVCGHQFTQKGNLLRHIKL [46F_47S_49S_50V_52G_53H_54Q_55F_67L_, Q9UKT9]",-2.44,-3.11,-2.86,-2.7
"LCCEICGFECTQKGNLLRHIKL [46L_47C_49E_50I_52G_53F_54E_55C_67L_, Q9UKT9]",-0.329,-0.269,-0.566,0.603
"FHCNQCGAKFTQKGNLLRHIKL [46F_47H_49N_50Q_52G_53A_54K_55F_67L_, Q9UKT9]",-1.43,-1.66,-2.35,-1.73
"FLCDVCGAAFTQKGNLLRHIKL [46F_47L_49D_50V_52G_53A_54A_55F_67L_, Q9UKT9]",-0.47,-1.3,0.2,-0.799
"FFCEICGRCFTQKGNLLRHIKL [46F_47F_49E_50I_52G_53R_54C_55F_67L_, Q9UKT9]",0.787,0.568,0.232,-0.767
"LCCPICGFACTQKGNLLRHIKL [46L_47C_49P_50I_52G_53F_54A_55C_67L_, Q9UKT9]",2.49,2.68,2.8,2.77
"LECPICGFACTQKGNLLRHIKL [46L_47E_49P_50I_52G_53F_54A_55C_67L_, Q9UKT9]",1.75,-0.131,2.17,3.17
"LKCPICGFACTQKGNLLRHIKL [46L_47K_49P_50I_52G_53F_54A_55C_67L_, Q9UKT9]",1.2,-0.283,-0.872,1.19
"LVCPICGFACTQKGNLLRHIKL [46L_47V_49P_50I_52G_53F_54A_55C_67L_, Q9UKT9]",1.96,3.25,2.26,3.56
"LFCPICGFACTQKGNLLRHIKL [46L_47F_49P_50I_52G_53F_54A_55C_67L_, Q9UKT9]",3.05,3.52,2.44,1.94
"LDCPICGFACTQKGNLLRHIKL [46L_47D_49P_50I_52G_53F_54A_55C_67L_, Q9UKT9]",0.373,-0.371,0.648,1.61
"LRCPICGFACTQKGNLLRHIKL [46L_47R_49P_50I_52G_53F_54A_55C_67L_, Q9UKT9]",2.16,2.14,2.39,2.57
"LACPICGFACTQKGNLLRHIKL [46L_47A_49P_50I_52G_53F_54A_55C_67L_, Q9UKT9]",3.6,2.95,2.05,2.43
"LSCPICGFACTQKGNLLRHIKL [46L_47S_49P_50I_52G_53F_54A_55C_67L_, Q9UKT9]",2.81,2.91,2.59,2.54
"LNCPICGFACTQKGNLLRHIKL [46L_47N_49P_50I_52G_53F_54A_55C_67L_, Q9UKT9]",2.3,1.32,1.06,1.78
"LYCPICGFACTQKGNLLRHIKL [46L_47Y_49P_50I_52G_53F_54A_55C_67L_, Q9UKT9]",2.98,3.33,2.6,1.77
"LTCPICGFACTQKGNLLRHIKL [46L_47T_49P_50I_52G_53F_54A_55C_67L_, Q9UKT9]",2.49,3.12,2.65,3.02
